A number with no mark means an inactive call. Inconclusive results are not listed. Active and inactive are the calls of the source. Unless noted, calls come from the whole dose curve; as a rule, active = well fitted curve in the direction sought with a large enough effect in the repeat runs; inconclusive = weak or mixed curves; inactive = no such curve, though single readings can be large; an effect the other way counts as inactive or inconclusive.

A short description of assay [1]: qHTS assay to identify small molecule agonists of the hypoxia (HIF-1) signaling pathway - cell viability counter screen (AID 1224844; calls by dose curve; note: nearly all actives have a fitted effect of over 50% in size). A digest of the protocol: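 HRE-bla ME-180 cells, 2,000/well in 0.5% dialyzed FBS medium, treated 17 h at 37C with compounds. Viability read in the same wells as the bla reporter, by CellTiter-Glo luminescence after 30 min at room temperature.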

Assay [2] in a line: qHTS assay to identify small molecule agonists of H2AX (AID 1224845; active = well fitted activation curve with a large enough effect in the signal ratio in the repeat runs, not every such curve was filed as active; the % refers to the signal ratio). A digest of the protocol:
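Phospho-H2AX Ser139 measured by HTRF (ex 320 nm; em 665 and 620 nm) after 24 hr antibody incubation. Compounds, 15 concentrations, 0.76% DMSO, were applied to CHO-K1 cells for 3hr at 37C before lysis.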

Assay [3] is described as follows: qHTS assay to identify small molecule agonists of the hypoxia (HIF-1) signaling pathway (AID 1224846; active = well fitted activation curve with a large enough effect in the signal ratio in the repeat runs, not every such curve was filed as active; the % refers to the signal ratio). The method in brief: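 HRE-bla ME-180 beta-lactamase reporter cells in medium with 0.5% dialyzed FBS, pre-incubated 5 h then exposed to compounds 17 h at 37C, 5% CO2; reporter induction read with CCF4-AM FRET substrate.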
Assay [4] can be described thus: qHTS assay to identify small molecule agonists of H2AX - cell viability counter screen (AID 1224847; calls by dose curve;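 note: wild-type CHO-K1 cells; top concentration of the series differs between compounds; nearly all actives have a fitted effect of over 30% in size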). A digest of the protocol:
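CHO-K1 cells plated overnight at 37C, then exposed 3 h at 37C to compounds at 15 concentrations (0.76% DMSO final). Viability by CellTiter-Glo luminescence after 30 min at room temperature.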
For orientation: Quantitative high-throughput screening tests each substance at several concentrations.

Assay [5] can be described thus: qHTS assay to identify small molecule antagonists of the estrogen related receptor (ERR) signaling pathway from Tox21 library (AID 1224848). Note: nearly all actives have a fitted effect of over 50% in size. A digest of the protocol:
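Reading was by luminescence 30 min after ONE-Glo addition. Before that, ERR cells at 2,000 per well had rested 6 h at 37 C/5% CO2 and then received pin-tooled compounds in DMSO for 18 h at 37 C.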

Assay [6] can be described thus: qHTS assay to identify small molecule agonists of the estrogen related receptor (ERR) signaling pathway from Tox21 library (AID 1224849; calls by dose curve; note: nearly all actives have a fitted effect of over 15% in size). To be noted: ERR reporter cell line, ONE-Glo luciferase, 18 h; at 92.4 µM (top of the series) unless noted. A digest of the protocol: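 ERR reporter cells (NTP line) pre-incubated 6 hours at 37 C, then exposed to compounds for 18 hours at 37 C. ONE-Glo luciferase luminescence was read after 30 minutes at room temperature.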

The nature of assay [7]: qHTS RealTime-Glo MT Cell Viability Assay in HepG2 cells - 24 hour (AID 1224867). Note: nearly all actives have a fitted effect of over 50% in size. The method in brief:
(§1)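 Cells + NanoLuc/prosubstrate dispensed (600 cells/well) → 5 h at 37 C/5% CO2 → compounds in DMSO transferred → 40 h incubation at 37 C, luminescence read at 0, 8, 16, 24, 32, 40 h.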

Assay [8] is described as follows: qHTS RealTime-Glo MT Cell Viability Assay in HEK293 cells - 32 hour (AID 1224868). Note: nearly all actives have a fitted effect of over 50% in size. Note: potency is the fitted concentration of half-maximal effect. The method in brief:
(§2)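 Tox21 10K qHTS, HEK293, 600 cells/well, RealTime-Glo reagent co-dispensed with cells; 5 h preincubation, compound by pintool, 37 C, luminescence at 0–40 h.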

The nature of assay [9]: A CellTox Green Cytotoxicity Assay to monitor cytotoxicity in HEK293 cells - 0 hour (AID 1224869). Note: nearly all actives have a fitted effect of over 50% in size. A digest of the protocol: (§3)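 HEK293 cells, 600/well, were preincubated 5 hours and then exposed to compounds at 37 C for up to 40 hours. A cell-impermeant cyanine dye staining dead-cell DNA was read by fluorescence at 0, 8, 16, 24, 32 and 40 h time points.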
Assay [10] can be described thus: qHTS RealTime-Glo MT Cell Viability Assay in HepG2 cells - 40 hour (AID 1224870). Note: nearly all actives have a fitted effect of over 50% in size. A digest of the protocol: (§4)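 Real-time viability: cells seeded at 600 per well together with NanoLuc and cell-permeant prosubstrate, compounds added after 5 h incubation. Luminescence tracked at 0, 8, 16, 24, 32 and 40 h of exposure.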
The nature of assay [11]: A CellTox Green Cytotoxicity Assay to monitor cytotoxicity in HEK293 cells - 40 hour (AID 1224871). Note: nearly all actives have a fitted effect of over 45% in size. The method in brief: as §3
Assay [12] in a line: qHTS RealTime-Glo MT Cell Viability Assay in HEK293 cells - 16 hour (AID 1224872). A digest of the protocol: as §2
A short description of assay [13]: qHTS RealTime-Glo MT Cell Viability Assay in HepG2 cells - 8 hour (AID 1224873). Note: nearly all actives have a fitted effect of over 55% in size. A digest of the protocol:
as §4

A short description of assay [14]: qHTS RealTime-Glo MT Cell Viability Assay in HEK293 cells - 40 hour (AID 1224874). Note: nearly all actives have a fitted effect of over 50% in size. The following applies: RealTime-Glo luminescence; max response: stronger effect = lower value. A digest of the protocol: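 600 cells/well were plated with the nonlytic NanoLuc/prosubstrate reagent, pre-incubated 5 h, then given 23 nL of compound in DMSO. Incubation at 37 C for 40 h, with luminescence from viable-cell-reduced substrate read repeatedly from 0 h.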

Assay [15] can be described thus: A CellTox Green Cytotoxicity Assay to monitor cytotoxicity in HEK293 cells - 24 hour (AID 1224875). Note: nearly all actives have a fitted effect of over 45% in size. A digest of the protocol:
as §3

Assay [16] can be described thus: A CellTox Green Cytotoxicity Assay to monitor cytotoxicity in HepG2 cells - 16 hour (AID 1224876). Note: nearly all actives have a fitted effect of over 45% in size. The method in brief: (§5)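 HepG2 cells, 600/well, preincubated 5 h with CellTox Green dye, then exposed to Tox21 compounds in DMSO at 37 C for up to 40 h. Dead-cell DNA fluorescence read at the indicated time point.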
The nature of assay [17]: qHTS RealTime-Glo MT Cell Viability Assay in HepG2 cells - 32 hour (AID 1224877). Note: nearly all actives have a fitted effect of over 55% in size. A digest of the protocol: as §1
Assay [18] in a line: A CellTox Green Cytotoxicity Assay to monitor cytotoxicity in HepG2 cells - 40 hour (AID 1224879). Note: nearly all actives have a fitted effect of over 40% in size. Note: potency is the fitted concentration of half-maximal effect. A digest of the protocol:
as §5

Assay [19] addresses Thyrotropin receptor (Homo sapiens) (UniProt P16473). Kind of assay: qHTS assay to identify small molecule agonists of the thyroid stimulating hormone receptor (TSHR) signaling pathway (AID 1224843; calls by dose curve; note: nearly all actives have a fitted effect of over 45% in size). A digest of the protocol:
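HEK293 cells stably bearing the thyrotropin receptor were plated at 800 cells/well and challenged with compound (30 min, RT). Accumulated cAMP was quantified via cAMP-d2 competing for cryptate-tagged antibody.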

The nature of assay [20]: A CellTox Green Cytotoxicity Assay to monitor cytotoxicity in HepG2 cells - 24 hour (AID 1224878). Note: nearly all actives have a fitted effect of over 45% in size. Note: potency is the fitted concentration of half-maximal effect. A digest of the protocol: as §5
% is set by controls: 0 for no effect and ±100 for the full control effect.

Sequence of Thyrotropin receptor (Homo sapiens) (P16473 whole entry, looked up): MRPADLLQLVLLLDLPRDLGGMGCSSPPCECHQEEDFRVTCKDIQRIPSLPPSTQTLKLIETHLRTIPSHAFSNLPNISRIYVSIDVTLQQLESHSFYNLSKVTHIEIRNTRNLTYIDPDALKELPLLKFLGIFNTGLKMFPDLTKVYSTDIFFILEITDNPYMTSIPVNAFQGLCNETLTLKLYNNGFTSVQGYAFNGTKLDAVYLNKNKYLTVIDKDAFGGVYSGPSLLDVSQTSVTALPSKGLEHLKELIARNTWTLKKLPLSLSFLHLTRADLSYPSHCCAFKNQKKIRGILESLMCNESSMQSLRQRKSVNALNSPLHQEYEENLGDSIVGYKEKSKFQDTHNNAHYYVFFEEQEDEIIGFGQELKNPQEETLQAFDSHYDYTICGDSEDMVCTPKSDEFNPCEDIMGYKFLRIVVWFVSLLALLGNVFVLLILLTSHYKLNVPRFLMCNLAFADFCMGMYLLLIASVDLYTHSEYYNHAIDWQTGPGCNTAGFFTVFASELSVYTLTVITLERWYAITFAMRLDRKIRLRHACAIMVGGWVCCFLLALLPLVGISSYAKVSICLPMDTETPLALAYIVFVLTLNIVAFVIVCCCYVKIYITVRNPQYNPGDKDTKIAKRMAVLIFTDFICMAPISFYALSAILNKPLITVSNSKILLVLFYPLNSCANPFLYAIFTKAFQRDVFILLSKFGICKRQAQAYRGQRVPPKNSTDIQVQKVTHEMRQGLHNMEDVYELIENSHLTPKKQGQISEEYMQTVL

Take `CC(=O)N[C@@H](CC(C)C)C(=O)O`: the Potency entry in assay [1], in assay [2], in [4], in [5], in assay [7] and in [8] was “inactive” each time. Besides, the Potency entry in [9], in assay [10], in assay [11], in assay [12], in [15] and in [16] was “inactive” each time. For the same molecule, the Potency entry in [17] and in [18] was “inactive” in each case. Moreover, the result in assay [3] and in assay [13] was inactive. The activity change, positive = activation in assay [6] was -0.851% [at 42.5 µM]. Also, in [14], the max response is -2.78%.
In the case of `NC/C=C/C(=O)O`, the Potency result in assay [19], in assay [1], in [2], in assay [5], in assay [7] and in [8] was “inactive” in each case. Besides, the Potency result in [9], in assay [10], in assay [11], in assay [12], in [15] and in assay [16] was “inactive” each time. Moreover, the Potency result in [17], in [20] and in assay [18] was “inactive” throughout. Further, the activity change, positive = activation in assay [6] is 6.36% [at 42.5 µM]. In addition, the max response in assay [14] was 2.11%.
As to `Cc1nnc(SCC2=C(C(=O)O)N3C(=O)[C@@H](NC(=O)Cn4cnnn4)[C@H]3SC2)s1`, the Potency result in assay [19], in assay [1], in [2], in assay [4], in assay [7] and in [8] was “inactive” throughout. Moreover, the Potency result in assay [9], in assay [10], in [11], in assay [12], in assay [15] and in assay [16] was “inactive” in each case. For the same molecule, the Potency entry in assay [17], in assay [20] and in [18] was “inactive” throughout. The max response in [14] is 6.83%.
Consider `Cc1cccc(C)c1NC(=O)CN1CCCCCC1`, for which the Potency entry in [1], in assay [2], in [4], in [5], in assay [7] and in [8] was “inactive” in each case. Besides, the Potency result in assay [9], in [10], in assay [11], in assay [12], in assay [15] and in assay [16] was “inactive” throughout. In addition, the Potency entry in [17], in assay [20] and in [18] was “inactive” each time. The call in [3] and in assay [13] was inactive. Also, the activity change, positive = activation in assay [6] was 0.669% [at 42.5 µM]. Moreover, the max response in assay [14] was 5.59%.
With `CCOC(=O)NCCC[Si](OCC)(OCC)OCC`, the Potency result in assay [1], in assay [2], in assay [4], in [5], in assay [7] and in [8] was “inactive” throughout. Besides, the Potency entry in [9], in assay [10], in assay [11], in assay [12], in [15] and in [16] was “inactive” each time. Further, the Potency entry in [17] and in assay [18] was “inactive” in each case. The molecule was classed as inactive in [3] and in assay [13]. In addition, the activity change, positive = activation in assay [6] is -9.42%. The max response in [14] is 4.72%.
`CCCCOc1cc(C(=O)NCCN(CC)CC)c2ccccc2n1`: the Potency result in [19], in assay [1], in assay [2], in assay [4], in assay [7] and in [9] was “inactive” each time. The Potency entry in [10], in [15] and in [17] was “inactive” each time. Further, the Potency is 21.3 µM (active) in assay [8], 21.3 µM (active) in assay [20] and 23.9 µM (active) in [18]. In addition, the result in [13] was inactive.
On to `CCCOc1ccc2c(c1)CC[C@@H]1[C@@H]2CC[C@]2(C)C(OC)CC[C@@H]12` (some centres undefined), for which the Potency result in assay [19], in assay [1], in assay [2], in assay [5], in assay [7] and in [8] was “inactive” each time. Besides, the Potency entry in [9], in assay [10], in assay [11], in assay [12], in assay [15] and in assay [16] was “inactive” in each case. For the same molecule, the Potency entry in assay [17], in [20] and in assay [18] was “inactive” throughout. The activity change, positive = activation in assay [6] was -2.22% [at 42.5 µM]. Also, the call in [13] was inactive. The max response in assay [14] is 6.13%.

Values taken from PubChem BioAssay (Tox21).
